Measurements published in article PMC5700166.
Substitutions are numbered along the chain they refer to.

Experiments:
Assay in all cases: protein-binding microarray (PBM); PBM: ~300 nM protein, 6 mM HEPES pH 7.8, 80 mM KCl, 0.5 mM EDTA, 0.5 mM EGTA, 6% glycerol, 35 ng/ul poly-dIdC, 1% milk, 1 h, room temperature; Ap Aiptasia and Nv Nematostella (sea anemones) / Co Capsaspora / Aq Amphimedon (sponge) / Dm Drosophila / Hu human; RHD is the Rel homology domain; high values mean tight binding
Conditions in all cases: dsDNA, one strand shown
[1] = biological target: T1, GST-Ap-NF-kB RHD (Exaiptasia pallida (Aiptasia), UniProt A0A913YAJ5 2-422)
T1 sequence: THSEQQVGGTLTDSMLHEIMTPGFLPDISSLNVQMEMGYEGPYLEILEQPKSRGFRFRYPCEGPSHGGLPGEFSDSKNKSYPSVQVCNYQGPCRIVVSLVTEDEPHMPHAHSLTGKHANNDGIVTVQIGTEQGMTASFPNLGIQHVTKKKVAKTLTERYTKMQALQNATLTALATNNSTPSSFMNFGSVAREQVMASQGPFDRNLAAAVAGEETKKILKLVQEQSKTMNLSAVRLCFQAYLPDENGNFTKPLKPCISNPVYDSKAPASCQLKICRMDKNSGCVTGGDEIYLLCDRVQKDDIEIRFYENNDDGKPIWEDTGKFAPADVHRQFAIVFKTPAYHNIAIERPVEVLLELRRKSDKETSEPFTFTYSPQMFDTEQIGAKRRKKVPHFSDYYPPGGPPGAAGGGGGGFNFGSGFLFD

[2] = biological target: T2, GST-Nv-NF-kB (Cys allele) (Nematostella vectensis, UniProt E5G601 2-411)
T2 sequence: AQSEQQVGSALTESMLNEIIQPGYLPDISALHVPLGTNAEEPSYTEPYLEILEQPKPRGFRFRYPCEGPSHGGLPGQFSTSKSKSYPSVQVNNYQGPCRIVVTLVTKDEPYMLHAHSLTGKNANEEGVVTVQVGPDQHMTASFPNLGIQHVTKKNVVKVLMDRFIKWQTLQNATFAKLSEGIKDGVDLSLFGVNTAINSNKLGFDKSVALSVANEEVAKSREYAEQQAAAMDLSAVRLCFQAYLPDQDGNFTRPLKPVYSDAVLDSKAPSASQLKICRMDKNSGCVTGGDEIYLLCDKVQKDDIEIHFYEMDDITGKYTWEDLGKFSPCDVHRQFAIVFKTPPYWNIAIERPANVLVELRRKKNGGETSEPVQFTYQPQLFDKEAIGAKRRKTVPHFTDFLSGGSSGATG

[3] = biological target: T3, GST-Nv-NF-kB (Ser allele) (Nematostella vectensis, UniProt A7UNT2 2-411)
T3 sequence: T2 sequence with Q21R, C66S, S207N, E215Q, V217A, E225K, A268E, D399E

[4] = biological target: T4, GST-Co-NF-kB (Capsaspora owczarzaki, UniProt F1ARL5 200-546)
T4 sequence: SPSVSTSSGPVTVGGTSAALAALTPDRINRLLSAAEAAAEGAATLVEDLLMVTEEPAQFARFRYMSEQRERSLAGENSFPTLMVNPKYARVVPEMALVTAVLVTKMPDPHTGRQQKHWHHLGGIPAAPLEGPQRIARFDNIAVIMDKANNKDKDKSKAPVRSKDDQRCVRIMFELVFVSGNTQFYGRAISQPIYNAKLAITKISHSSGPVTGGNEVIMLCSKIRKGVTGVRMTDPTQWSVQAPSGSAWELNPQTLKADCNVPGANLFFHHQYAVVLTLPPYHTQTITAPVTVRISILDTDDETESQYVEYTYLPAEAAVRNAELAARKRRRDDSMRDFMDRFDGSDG

[5] = biological target: T5, GST-Dm-Relish (Drosophila melanogaster, UniProt Q94527 99-473)
T5 sequence: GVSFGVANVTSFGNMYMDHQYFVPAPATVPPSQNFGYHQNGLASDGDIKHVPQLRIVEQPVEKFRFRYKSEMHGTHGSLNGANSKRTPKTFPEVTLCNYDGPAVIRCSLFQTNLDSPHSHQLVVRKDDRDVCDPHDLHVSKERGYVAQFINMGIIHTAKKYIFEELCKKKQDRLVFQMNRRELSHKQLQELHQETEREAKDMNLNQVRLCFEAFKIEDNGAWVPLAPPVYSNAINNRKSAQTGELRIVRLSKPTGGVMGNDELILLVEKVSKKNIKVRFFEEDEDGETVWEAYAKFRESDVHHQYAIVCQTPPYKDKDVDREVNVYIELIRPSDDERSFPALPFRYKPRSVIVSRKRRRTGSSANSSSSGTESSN

[6] = biological target: T6, GST-Aq-NF-kB (Amphimedon queenslandica, UniProt A9Y5G7 2-389)
T6 sequence: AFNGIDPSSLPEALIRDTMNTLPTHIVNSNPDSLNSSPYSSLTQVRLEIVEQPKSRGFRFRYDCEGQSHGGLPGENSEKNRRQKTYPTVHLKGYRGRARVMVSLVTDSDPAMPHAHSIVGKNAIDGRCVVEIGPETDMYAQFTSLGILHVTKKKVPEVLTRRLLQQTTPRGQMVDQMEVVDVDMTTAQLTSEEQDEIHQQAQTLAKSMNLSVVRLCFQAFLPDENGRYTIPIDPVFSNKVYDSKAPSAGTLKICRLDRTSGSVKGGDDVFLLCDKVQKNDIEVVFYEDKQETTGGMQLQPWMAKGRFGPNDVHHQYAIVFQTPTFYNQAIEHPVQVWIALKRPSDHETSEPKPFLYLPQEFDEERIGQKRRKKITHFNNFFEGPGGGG

| Sequence | binding signal [1] | binding signal [2] | binding signal [3] | binding signal [4] | binding signal [5] | binding signal [6] |
| --- | --- | --- | --- | --- | --- | --- |
| CCGATTAACATCACGCCCCCCCCTGATGTTAATCGGGTCTTGATTCGCTTGACGCTGCTG | 5.3 z-score | 4.2 z-score | 4.8 z-score | 3.87 z-score | 4.72 z-score | 4.89 z-score |
| CCGATTAACATCACATTTCCCCATGATGTTAATCGGGTCTTGATTCGCTTGACGCTGCTG | 4.9 z-score | 6.14 z-score | 8.95 z-score | 7.21 z-score | 2.25 z-score | 3.87 z-score |
| CCGATTAACATCAATAGTTCCCCTGATGTTAATCGGGTCTTGATTCGCTTGACGCTGCTG | 6.43 z-score | 6.96 z-score | 8.51 z-score | 7.79 z-score | 6.77 z-score | 5.01 z-score |
| CCGATTAACATCAATAAATTCCCTGATGTTAATCGGGTCTTGATTCGCTTGACGCTGCTG | 4.18 z-score | 7.04 z-score | 7.28 z-score | 4.25 z-score | 5.85 z-score | 5.34 z-score |
| CCGATTAACATCAATCCCCCCCATGATGTTAATCGGGTCTTGATTCGCTTGACGCTGCTG | 7.7 z-score | 5.57 z-score | 4.56 z-score | 6.68 z-score | 5.46 z-score | 4.81 z-score |
| CCGATTAACATCACCGTTTTCCCTGATGTTAATCGGGTCTTGATTCGCTTGACGCTGCTG | 3.62 z-score | 4.51 z-score | 6.61 z-score | 4.03 z-score | 2.19 z-score | 3.24 z-score |
| CCGATTAACATCACCCCCACCCCTGATGTTAATCGGGTCTTGATTCGCTTGACGCTGCTG | 3.49 z-score | 2.96 z-score | 1.75 z-score | 4.43 z-score | 3.84 z-score | 3.33 z-score |
| CCGATTAACATCAACGTTTTCCCTGATGTTAATCGGGTCTTGATTCGCTTGACGCTGCTG | 3.04 z-score | 4.61 z-score | 6.7 z-score | 4.29 z-score | 1.51 z-score | 3.21 z-score |
| CCGATTAACATCACTTTCCCCCCTGATGTTAATCGGGTCTTGATTCGCTTGACGCTGCTG | 5.84 z-score | 5.86 z-score | 7.31 z-score | 9.03 z-score | 4.29 z-score | 5.34 z-score |
| CCGATTAACATCAGGGGAACTCATGATGTTAATCGGGTCTTGATTCGCTTGACGCTGCTG | 6.56 z-score | 6.78 z-score | 7.59 z-score | 5.3 z-score | 6.03 z-score | 4.88 z-score |
| CCGATTAACATCAGGGGAAGAAATGATGTTAATCGGGTCTTGATTCGCTTGACGCTGCTG | 4.46 z-score | 5.99 z-score | 6.85 z-score | 8.71 z-score | 6.53 z-score | 4.68 z-score |
| CCGATTAACATCAGAAATCCCAATGATGTTAATCGGGTCTTGATTCGCTTGACGCTGCTG | 2.44 z-score | 2.13 z-score | 1.82 z-score | 1.84 z-score | 5.13 z-score | 2.14 z-score |
| CCGATTAACATCAGGGGAATGGATGATGTTAATCGGGTCTTGATTCGCTTGACGCTGCTG | 5.2 z-score | 5.95 z-score | 7.13 z-score | 3.65 z-score | 1.71 z-score | 4.07 z-score |
| CCGATTAACATCAGGGAATACACTGATGTTAATCGGGTCTTGATTCGCTTGACGCTGCTG | 2.66 z-score | 2.43 z-score | 2.21 z-score | 2.5 z-score | 2.61 z-score | 3.68 z-score |
| CCGATTAACATCAAAATTCCCTCTGATGTTAATCGGGTCTTGATTCGCTTGACGCTGCTG | 5.17 z-score | 7.29 z-score | 7.2 z-score | 3.2 z-score | 5.36 z-score | 6.5 z-score |
| CCGATTAACATCAAATTCCCACGTGATGTTAATCGGGTCTTGATTCGCTTGACGCTGCTG | 2.06 z-score | 3.63 z-score | 3.63 z-score | 2.77 z-score | 3.95 z-score | 2.61 z-score |
| CCGATTAACATCAGGAGTCTCCCTGATGTTAATCGGGTCTTGATTCGCTTGACGCTGCTG | 1.69 z-score | 2.44 z-score |  | 2.17 z-score |  | 5.28 z-score |
| CCGATTAACATCAGTACGGGAAATGATGTTAATCGGGTCTTGATTCGCTTGACGCTGCTG | 1.79 z-score | 3.11 z-score |  | 2.65 z-score |  | 2.81 z-score |
| CCGATTAACATCAATAAAGTCCCTGATGTTAATCGGGTCTTGATTCGCTTGACGCTGCTG | 5.45 z-score | 7.06 z-score | 7.32 z-score |  | 6.49 z-score | 5.67 z-score |
| CCGATTAACATCAGGGGAAGCACTGATGTTAATCGGGTCTTGATTCGCTTGACGCTGCTG | 5.88 z-score | 6.43 z-score | 6.99 z-score | 4.4 z-score | 9.95 z-score | 6.83 z-score |
| CCGATTAACATCAGGGGAGTGTATGATGTTAATCGGGTCTTGATTCGCTTGACGCTGCTG | 3.6 z-score | 3.38 z-score |  | 3.2 z-score |  | 2.89 z-score |
| CCGATTAACATCACGAAATTCCCTGATGTTAATCGGGTCTTGATTCGCTTGACGCTGCTG | 4.84 z-score | 6.78 z-score | 7.28 z-score | 4.17 z-score | 4.59 z-score | 5.74 z-score |
| CCGATTAACATCAATTTTTTCCCTGATGTTAATCGGGTCTTGATTCGCTTGACGCTGCTG | 3.79 z-score | 5.88 z-score | 7.47 z-score | 6.48 z-score | 2.71 z-score | 4.16 z-score |
